# NS1 function inh – influenza NS1 inhibition; Potency, µM (top dose mostly 46.1 µM), for the others: top-dose activity, positive = more growth; hit rate 0.4% among 270,000; calls by dose curve; further: potency means the concentration at half of the fitted maximal effect; actives are rising curves; nearly all actives have a fitted effect of over 50% in size
#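 A cell-based growth assay was used: compounds that relieve NS1-induced slow growth of budding yeast raise OD600. Assay medium was yeast nitrogen base with ammonium sulphate and -URA supplement, pH 6.0, with 2% galactose.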
# Pf growth 48h – inhibits P. falciparum growth in the first generation, 48 h. hit rate 5.9% among 310,000. AID 504832. P. falciparum luciferase growth in erythrocytes, 48 h. Potency, µM (top dose mostly 28.7 µM), for the others: top-dose activity change, negative = inhibition, hits mostly inhibitors; further: potency means the concentration at half of the fitted maximal effect; on the % scale 0 is the no-effect control and ±100 the full control effect
#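 Compounds are pin-transferred into medium, infected erythrocytes (2% hematocrit, 0.1% parasitemia final) are added, and plates sit one parasite generation at 37 C in 5% CO2. Detection reagent is then added and luminescence measured.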
# Cycloheximide cs – counter-screen hit for Shiga toxin inhibitors, cycloheximide. cell reporter, cycloheximide protein synthesis inhibition counterscreen. max response, %. hit rate 12% among 300,000; in the data active means max response mostly above about 13%, no sharp cut-off; inactive means mostly below about 14%; further: read at 38.3 µM for the half of the compounds with a filed dose; 0% is about no effect
# Shiga toxin inh – blocks Shiga toxin action in Vero cells; Vero cells, Shiga toxin protein synthesis inhibition reporter; hit rate 9.2% among 290,000; AID 2315; inhibition, % at 38.7 µM; in the data active means inhibition mostly above about 28%, no sharp cut-off; inactive means mostly below about 43%; further: 0% is about no effect
# Pf growth 96h – P. falciparum growth inhibition at 96 hours | P. falciparum luciferase reporter growth, 96 h | Potency, µM (highest dose often 28.7 µM), inactives show top-dose activity change, negative = inhibition, hits mostly inhibitors | hit rate 6.9% among 320,000 | AID 504834; further: potency means the concentration at half of the fitted maximal effect; on the % scale 0 is the no-effect control and ±100 the full control effect
#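 Infected RBCs, 2% Hct / 0.05% parasitemia final; luciferase-reporter P. falciparum; cpd 96 h, 37 C, 5% CO2; luciferase detection reagent; luminescence.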
# SARS PLpro yeast – inhibitors of SARS-CoV papain-like protease in yeast; S. cerevisiae expressing SARS-CoV PLpro, growth rescue; Potency, µM (doses to about 32.9 µM), for inactives: at the highest dose activity, positive = growth rescue, usual class: activators; hit rate 0.19% among 330,000; calls by dose curve; further: potency means the concentration at half of the fitted maximal effect; 0% is about no effect; nearly all actives have a fitted effect of over 55% in size
# An asterisk follows results filed as active; ? = inconclusive; . = no result given. In the library only some 21% were active in any assay of this set; here they are far more common. Unless noted, the call rests on the fitted dose curve; in most records, active means well fitted inhibition curve with a large enough effect; inconclusive means small, poorly fitted or top-dose-only effect, or another doubt; inactive means no such curve, though single readings can be large or run the other way.
SMILES,NS1 function inh,Pf growth 48h,Cycloheximide cs,Shiga toxin inh,Pf growth 96h,SARS PLpro yeast
Fc1ccccc1CSc1nc2ncccc2[nH]1,1.7%,8.0%,44.8*,63.3*,-22.4%,-15.3%
CC[C@H](C)[C@H](NC(=O)[C@H](CC(C)C)NC(=O)[C@@H](N)CO)C(=O)NCC(=O)N[C@@H](CCCCN)C(=O)N[C@H](C(=O)O)C(C)C,.,.,-4.0,12.4,.,.
O=C(CNC1CCCCC1)Nc1cccc(C(F)(F)F)c1,-4.7%,-22.8%,-1.0,-10.8,9.28µM*,23.4%
Cc1nc2ccccc2c(=O)n1/N=C/C=C/c1ccccc1,-3.9%,-6.0%,1.5,19.7,3.4%,-0.6%
CCOc1ccc2[nH]c(C(=O)N/N=C/c3ccc(OC)cc3)cc2c1,3.7%,-20.1%,-1.2,9.9,-20.4%,0.1%
C=CCN1C(=O)c2ccc(C(=O)N(C)CC(=O)Nc3cccc(F)c3)cc2C1=O,-0.3%,19.7%,-1.9,-29.0,13.0%,1.8%
Cc1n[nH]c(C)c1S(=O)(=O)N1CCCC(C(=O)O)C1 (stereo not given),.,.,.,.,.,-5.9%
Cc1cnc(C(=O)OCC(=O)c2ccc(F)cc2)cn1,-4.2%,5.9%,5.4,-28.2,-0.3%,13.3%
CC1(CN2CCC(n3c(=O)[nH]c4ccccc43)CC2)OCc2ccccc2-n2cccc21 (stereo not given),.,15.1µM*,4.0,-12.1,13.5µM*,.
COc1ccccc1NC(=O)C(=O)NCC(c1ccco1)N1CCc2ccccc21 (stereo not given),.,11.7µM*,.,.,?,-1.6%
CCc1ccc(Nc2nnc(SCC(=O)Nc3cccnc3Cl)s2)cc1,17.0%,-23.0%,19.9*,30.2*,?,-6.9%
CCc1[nH]nc(C(=O)N2CCCC(Nc3cccc(F)c3)C2)c1C (stereo not given),-1.3%,34.6%,30.6*,65.7*,11.2%,0.5%
Cc1ccc(Nc2ncccc2C(N)=O)cc1,?,192.5%,94.1*,119.2*,157.0%,-6.5%
Cc1cccc(NC(=S)N2CCN(S(=O)(=O)c3ccc(F)cc3)CC2)c1,-4.6%,2.08µM*,-0.5,-4.5,?,-6.0%
O=C(Nc1ccc2c(c1)CCC2)C1CCCO1 (stereo not given),-2.2%,90.4%,39.2*,53.2*,.,-3.5%
COc1ccc2c(c1OC)C(=O)N1N=C(c3ccc(Cl)cc3)CC21 (stereo not given),-17.1%,5.86µM*,13.0*,8.2,-16.2%,-17.4%
CCOc1cc(/C=N/N=C2/NC(=O)C(CC(=O)O)S2)ccc1OCc1ccc(Cl)cc1Cl (stereo not given),0.5%,-10.7%,-1.6,24.3,13.3%,-0.8%
CCNS(=O)(=O)c1ccc(CCC(=O)NCc2ccc(C)cc2)cc1,1.8%,0.9%,-2.8,-7.3,13.9%,-0.2%
Cn1c(=O)cc(SCC(=O)N2CCN(Cc3ccc4c(c3)OCO4)CC2)c2ccccc21,-9.3%,1.8%,-1.6,25.0,?,2.8%
Cc1ccc(C)c(OCc2cc(C(=O)NC3CCN(Cc4ccccc4)CC3)no2)c1,-10.7%,?,29.2*,22.6,?,-2.5%
COC(=O)C1(C)NC(=O)c2ccccc2N1 (stereo not given),3.3%,-0.6%,15.5*,1.1,13.1µM*,2.9%
CC(C)(C)OC(=O)N1CCC[C@H]1c1nnc(SCC(=O)Nc2ccc(Br)cc2)o1,-3.2%,-3.0%,-2.9,-14.9,2.2%,1.0%
CCc1cc2c(=O)[nH]c(-c3ccccn3)nc2s1,-88.1%,?,88.9*,126.3*,3.29µM*,?
CCN1CCN(CC(=O)Nc2nc3ccc(OC)cc3s2)CC1,-1.1%,.,-2.6,4.1,?,13.8%
O=C(c1c(F)cccc1F)N1CCN(CCOc2ccccc2)CC1,-0.5%,.,1.0,8.8,1.3%,1.1%
SMILES,NS1 function inh,Pf growth 48h,Cycloheximide cs,Shiga toxin inh,Pf growth 96h,SARS PLpro yeast
Cc1ccnc(NC(=O)Cc2ccc(-c3ccccc3)cc2)c1,9.4%,7.9%,72.2*,79.6*,254.7%,-4.9%
O=C(c1ccc(NS(=O)(=O)c2ccc(Cl)c(Cl)c2)cc1)N1CCOCC1,.,?,.,.,5.1%,4.3%
O=C(NCc1ccco1)/C(=C/c1ccc(F)cc1)NC(=O)c1ccccc1,11.4%,-12.2%,-5.7,14.1,106.6%,0.8%
Brc1ccc(/C=N/Nc2ccccc2)cc1,-7.7%,81.2%,42.9*,59.7*,-69.4%,-53.2%
CCCOc1cccc(C(=O)NC(=S)Nc2ccccc2)c1,18.2%,57.3%,5.1,18.3,-1.7%,28.1%
COc1ccc2oc(=O)c(-c3csc(Nc4ccc(O)cc4)n3)cc2c1,?,?,46.0*,84.5*,-15.6%,0.7%
O=C(CSc1ccccc1)Nc1nccs1,.,22.3%,28.1*,50.4*,0.6%,3.5%

# Compound activity: PubChem, National Center for Advancing Translational Sciences (NCATS)
